About 79,000 compounds went through this panel and 15% of them were active in at least one assay; those are over-represented in the sample as a whole. A number with no mark means an inactive call. Cut-off read from the data, not from the text of the source: active = growth inhibition above about 70%; inactive = the rest.
Assay: NCI Yeast Anticancer Drug Screen. Data for the cln2 rad14 strain (AID 165);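 note: 0% = growth equal to vehicle treated cultures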
Conditions: S. cerevisiae cln2 rad14 strain, at 50.0 µM, active compounds read high
Summary of the method: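 Relative to vehicle controls, growth inhibition of compound-treated cln2 rad14 yeast was recorded.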

Row | Compound | growth inhibition [%]
1 | NC1C(O)C(N)C(O)C(O)C1O (centres undefined) | 1.6
2 | CCOc1ccc(C(C)(CC)c2cc3c(cc2OC)OCO3)cc1 (centres undefined) | 3.55
3 | C/C(CCC(=O)O)=N\NC(=O)COc1ccc(Cl)cc1Cl | 12.1
4 | CCCCCCCCCCCC1=c2o[nH]c2=C(c2ccccn2)C(=O)C1=O | -45.5
5 | O=CC(NC(=O)N(CCF)N=O)C(O)C(O)C(O)CO (centres undefined) | -15.6
6 | O=C(O)c1cc(/C=C/c2ccccc2)ccc1[N+](=O)[O-] | -33.6
7 | NNC(=S)N/N=C(\c1nc2ccc(Cl)cc2[nH]c1=O)C(O)c1cccc([N+](=O)[O-])c1 (centres undefined) | -17.1
8 | CCN(CC)c1ccc2cc(-c3nc4ccccc4[nH]3)c(=O)oc2c1 | 3.15
9 | CN(C)C(=O)Nc1ccc2c(c1)OCO2 | -31.9
10 | Oc1cc2c(cc1C(c1ccc(Cl)cc1)N1CCCCC1)OCO2 (centres undefined) | -6.4
11 | c1ccc2c(c1)Cc1c-2n[nH]c1-c1[nH]nc2c1Cc1ccccc1-2 | 22.3
12 | CCOC(=O)c1c(/N=C/c2ccc(N(C)C)cc2)sc2c1CCCC2 | 23.6
13 | Cc1csc[n+]1C/C(=N/O)c1ccc(I)cc1 | 3.65
14 | C(=C\C(Sc1ccccc1)c1ccccc1)/NNC1=NC(c2ccccc2)C(c2ccccc2)=NN1 (centres undefined) | -4.35
15 | CCOc1ccccc1NC(=O)/C=C1\NC(=O)CS1 | 11.3
16 | CN(C)CCCCCCNCCC#N | -8.85
17 | CC(=O)OC(OC(C)=O)c1cccc2ccccc12 | -15.9
18 | CC(C)CCCC(C)C1CCC2C(CC(=O)O)C(C3(C)CCC(O)CC3=O)CCC2(C)C1 (centres undefined) | 8.35
19 | N#Cc1nc(Nc2ccc([N+](=O)[O-])cc2)sc1N | 36.2
20 | O=C(O)COc1cc(Cl)cc(F)c1Cl | -33.2

Assay: NCI Yeast Anticancer Drug Screen. Data for the bub3 strain (AID 167)
Conditions: S. cerevisiae bub3 mutant strain, at 50.0 µM, active compounds read high
Summary of the method: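 Screening used yeast with an engineered genetic alteration affecting cell cycle control. Compound-exposed cultures were compared with vehicle cultures, and reduced growth was taken as inhibition.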

Row | Compound | growth inhibition [%]
21 | CN1C(=O)C(=O)n2c(cc3ccccc32)C1=O | -0.25
22 | CSSC(SC)SC | -11.6
23 | CC(C)=C(CSC#N)S(=O)(=O)c1ccc(C)cc1 | 36.9
24 | S=C(c1ccccc1Cl)N1CCOCC1 | 20.1
25 | CCN(CC)c1ccccc1-c1ccccc1 | 6.05
26 | CC(=O)Nc1ccc(/C=N/NC(N)=O)cc1 | -0.7
27 | O=C1CC2C(=O)N(Cc3ccccc3)C1C=C2S(=O)(=O)c1ccccc1 (centres undefined) | -1.3
28 | CC/C(C)=C1/CC(C)(C)N=C1C | -12.2
29 | O=C1c2cccc3cc([N+](=O)[O-])cc(c23)C(=O)N1C(Cc1ccccc1)c1ccccc1 (centres undefined) | 10.6
30 | NC(N)=Nc1nc2ccc(Cl)cc2[nH]1 | -11.9
31 | COC(=O)CCSc1ccccc1 | -15.1
32 | O=C(C(=O)c1cccc(C(=O)C(=O)c2ccccc2)c1)c1ccccc1 | -29
33 | CCCCS(=O)(=O)Nc1cccc(C(=O)O)c1 | 39.8
34 | CCC(CC)OC(=O)Nc1cccc2ccccc12 | 4.9
35 | CN(C)CCCN=C(N)N | -57.5
36 | CCC(=O)N(C)C1(C#N)CCCCC1 | 4.85
37 | CONC(CC(=O)c1ccccc1)c1ccccc1 (centres undefined) | 14.2
38 | Cn1ncc2c(N)nc(NCCO)nc21 | 13.7
39 | O=C1NC(c2cccc3ccccc23)Nc2ccccc21 (centres undefined) | 0.85
40 | O=C1C(Cl)(Cl)C(=O)C(Cl)(Cl)C(=O)C1(Cl)Cl | 16.3
41 | NC1C(O)C(N)C(O)C(O)C1O (centres undefined) | -13.4
42 | CCOc1ccc(C(C)(CC)c2cc3c(cc2OC)OCO3)cc1 (centres undefined) | -20.1
43 | C/C(CCC(=O)O)=N\NC(=O)COc1ccc(Cl)cc1Cl | 14.8
44 | CCCCCCCCCCCC1=c2o[nH]c2=C(c2ccccn2)C(=O)C1=O | 11.4
45 | O=CC(NC(=O)N(CCF)N=O)C(O)C(O)C(O)CO (centres undefined) | 1.3
46 | O=C(O)c1cc(/C=C/c2ccccc2)ccc1[N+](=O)[O-] | -5.8
47 | NNC(=S)N/N=C(\c1nc2ccc(Cl)cc2[nH]c1=O)C(O)c1cccc([N+](=O)[O-])c1 (centres undefined) | 27.4
48 | CCN(CC)c1ccc2cc(-c3nc4ccccc4[nH]3)c(=O)oc2c1 | 11.1
49 | CN(C)C(=O)Nc1ccc2c(c1)OCO2 | -13.2

Source: PubChem BioAssay (NCI)
